# According to PubChem BioAssay (NCI):
# The panel holds about 83,000 compounds, 20% with a hit somewhere; the sample as a whole holds those more often.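 Results are percent growth after 48 hours of single-concentration exposure. 100 means growth as in untreated cells, lower positive values show inhibition; negative values down to -100 show cell death.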 Values without a mark were called inactive. Active and inactive are the calls of the source. The calls were made as follows: active = growth percent below 10; inactive = the rest.
# Test system: HL-60(TB) leukemia
# Assay: NCI-60 one-dose screen, 48 h (100 = growth as untreated, 0 = no growth, -100 = all killed)
# Details: 10 µM unless noted
row,Compound,growth
1,CC(C)[C@H]1CC[C@H]2[C@@H](CC[C@H]3[C@](C)(CN)CCC[C@]23C)C1,71.8%
2,COc1cc(C(=O)Nc2cc(O)c(CC=C(C)C)c(O)c2)cc2c1O[C@]1(C)CC[C@@H](O)C(C)(C)[C@H]1C2,5.12% (active)
3,COc1ccc(C2C=C(c3ccc(N)cc3)N=C3SC=CN32)cc1OC (stereo not drawn),105%
4,CNCCn1c(=O)c2cc(OC)c(OC)cc2c2ccc3cc4c(cc3c21)OCO4,-25.7% (active)
5,CC(=O)[C@@]1(O)[C@H](C)C[C@H]2[C@@H]3C=C(C)C4=Cc5c(cnn5-c5ccccc5)C[C@]4(C)[C@H]3[C@@H](O)C[C@@]21C,-16% (active)
6,COC1=C(OC)C(=O)C(SC/C=C(\C)CCCC(C)CCCC(C)CCCC(C)C)=CC1=O (stereo not drawn),-36.3% (active)
7,COc1ccc2c(c1)c(-c1nc(-c3c[nH]c4c(Cl)nccc34)cs1)cn2C,108%
8,Cc1nn2c(/C=C3/C(=O)Nc4ccc(Cl)cc43)c(-c3ccccc3)nc2s1,81.5%
9,c1ccc(Nc2ncc3c(n2)-c2cccn2CC3)cc1,107%
10,CCCCN(CCCC)CC(O)c1ccc(OCc2ccccc2)c2ccccc12 (stereo not drawn),-23.6% (active)
11,NC1=NN=C2N(N)C(=O)c3cnn(-c4ccccc4)c3N2c2nc(-c3ccccc3)cc(-c3ccccc3)c21,105%
12,Fc1cc(-c2ncc(-c3cc(F)c(F)c(F)c3)c(NC3CCCCCC3)n2)cc(F)c1F,97.4%
13,COc1cc2ncnc(Oc3ccc(NC(=O)Nc4ccc(CN5CCOCC5)c(C(F)(F)F)c4)c4ccccc34)c2cc1OC,-23% (active)
14,Cc1ccc(NC(=O)Nc2nc3ccccc3s2)cc1NC(=O)Nc1nc2ccccc2s1,106%
15,FC(F)(F)c1nc2c(NCc3ccc(-c4ccccc4)cc3)cccc2[nH]1,21.1%
16,COc1ccc(F)cc1/C=C/C(=O)/C=C(/C=C/c1cc(F)ccc1OC)OB(F)F,-8.82% (active)
17,COc1ccc(NNS(=O)(=O)O)cc1,103%
18,CCO/C=C1\SC(=S)N(c2cccc(C)c2)C1=O,99%
19,CN(C)c1ccc(Nc2c3ccccc3nc3ccccc23)cc1,-2.21% (active)
20,O=c1cc(-c2ccc3c(c2)OCCO3)oc2cc(Cl)ccc12,110%
21,NCCOc1ncccc1/C=C1\c2ccccc2-c2ccc(C(F)F)cc21,-3.26% (active)
22,CC(Oc1ccc(Cl)cc1)c1ccccc1 (stereo not drawn),93.6%
23,CCOC(=O)c1c(O)cc(-c2ccccc2)cc1-c1sc(N(C)Cc2ccccc2)nc1Cl,100%
24,COC1=CC(c2ccc[nH]2)=N/C1=C\c1[nH]c(C)c(C(=O)OC(C)C)c1C,2.29% (active)
25,O=C(O)/C=C\C(=O)N1C/C(=C\c2ccccc2Cl)C(=O)/C(=C/c2ccccc2Cl)C1,-3.51% (active)
26,O=C(CN1C(=O)c2ccccc2S1(=O)=O)Nc1nc(-c2cc3ccccc3oc2=O)cs1,101%
27,COc1ccc2c(c1)C=C1CSCC3=Cc4cc(OC)ccc4OC13O2,-5.12% (active)
28,C=C1C(=O)O[C@H]2[C@H]1CC/C(COC(=O)NCc1c[nH]c3ccccc13)=C\CC[C@@]1(C)O[C@@H]21,-46.8% (active)
